An excerpt weighted towards active compounds, which were near 3.4% of everything screened.
HSF1 inhib = HSF1 inhibitors in luciferase reporter cells, primary screen, cell-based, NIH3T3, luminescence; actives 0.77% (n = 300,000); activity change, negative = inhibition, % at 7.5 µM (by protocol); NIH3T3-HGL HSE-luciferase, MG132-induced, luminescence 8 h; hits give low values; AID 2098, 2009;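 active means more than half of replicate wells show activity change below -50%, luminescence cut by over half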;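 further: luciferase reports HSF-1 transcriptional activity via heat shock element; 0% = median of DMSO wells and -100% = zero luminescence signal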
GAA850 FXN act = FXN promoter activators, primary screen, cell-based, luciferase luminescence, HEK293 lucGAA850; HEK293 lucGAA850 FXN promoter luciferase reporter, 24 h; percent of 10 µM SAHA response; activation, % at 6 µM; actives 0.56% (n = 360,000); AID 540364, 2011;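 active means activation above the average of all compounds screened plus 3 SD, cutoff fixed separately per campaign, cut at about 7.5% in these data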;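 further: 0% = DMSO wells and 100% = 10 µM SAHA wells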
AI-2 QS modul = Vibrio harveyi AI-2 quorum sensing modulators, primary screen, JMH597 strain, luminescence/OD600 ratio; Vibrio harveyi JMH597 AI-2 luminescence/OD600 ratio, 9 h; hits give low values; strain lacks LuxN and CqsS sensors; 0 = neutral-control median; activity change, % at 7.5 µM; actives 0.4% (n = 300,000); AID 2094, 2009; in the data active means activity change below about -75%, passing the limit was not always enough;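 further: luminescence divided by OD600 gain over 9 h not by final OD600 alone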
HSP90 refold inh = HSP90 inhibitors, primary screen, cell lysate, luminescence; actives 0.91% (n = 290,000); AID 1789, 2009; Heat shock protein HSP 90 (rabbit reticulocyte lysate; luciferase refolding); inhibition, % at 5.6 µM; Rabbit reticulocyte lysate, luciferase refolding luminescence, 3 h;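 active means inhibition above the screen-wide mean plus 3 SD, computed separately per campaign, cut at about 16% in these data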;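 further: 0% = DMSO wells and 100% = 60 µM geldanamycin wells; inhibitors lower the luminescence because luciferase stays unfolded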
PG9 Ab binder = binders of HIV-1 gp120 antibody PG9, primary screen, biochemical, TR-FRET; TR-FRET gp120-PG9 antibody binding; inhibition, % at 6.7 µM; actives 0.43% (n = 360,000); in the data active means inhibition above about 8.5%
SMARCA2 act = SMARCA2 (BRM) function activators, primary screen, cell-based, luminescence, high throughput; activation, % at 9.1 µM; actives 1% (n = 370,000); AID 652017, 2013; MG213 cells, MMTV-luciferase reporter, dexamethasone, overnight; in the data active means activation above about 7.8%;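 further: 0% = vehicle wells and 100% = reference activator wells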
An asterisk follows results filed as active; ? = inconclusive; . = not tested or not shown.

SMILES | HSF1 inhib | GAA850 FXN act | AI-2 QS modul | HSP90 refold inh | PG9 Ab binder | SMARCA2 act
COc1ccc(OCCSc2ncccn2)cc1 | 19 | 5 | -2 | 5 | -2 | 7
O=S1(=O)c2ccc(Br)cc2OC[C@H](Cc2ccccc2)N1Cc1cn(Cc2ccc(Cl)cc2)nn1 | . | . | . | . | . | -2
O=C(Nc1ccccc1)N1CCCN(c2nccc(C(F)(F)F)n2)CC1 | -3 | 0 | -4 | 1 | 0 | 7.8*
O=C(N/N=C/c1ccc[nH]1)c1ccc([N+](=O)[O-])cc1 | -4 | 3 | 21 | -2 | -2 | 7.9*
CC(C)(C)NC(=O)C1CC(=O)OC12CCOC(C)(C)C2 (stereo unspecified) | -58* | 0 | 12 | 3 | 0 | -1
Cc1ccc(S(=O)(=O)CC(=O)Nc2ccc(S(=O)(=O)Nc3onc(C)c3C)cc2)cc1 | -84* | 0 | 18 | 0 | -2 | -3
O=C(Nc1ccccc1N1CCCCC1)C1CCN(C(=O)c2ccc(Cl)cc2)CC1 | -67* | 1 | -2 | . | 0 | -1
COc1ccc(C2=NOC(C(=O)Nc3c(C)n(C)n(-c4ccccc4)c3=O)C2)cc1OC (stereo unspecified) | -73* | 1 | 14 | -1 | 1 | -7
C[C@@H]1C=CCCO[C@]12C(=O)N(Cc1ccc(F)cc1)c1ccccc12 | . | . | . | . | 2 | -5
O=C(NCc1ccc(F)cc1)Nc1ccc(Cl)cc1 | 17 | 6 | ? | 2 | 0 | 2
COc1ccc(C(=O)COC(=O)CCN2C(=O)[C@@H]3[C@H](C2=O)[C@@H]2C[C@H]3C(Br)C2Br)cc1 (stereo partly specified) | -3 | -1 | -6 | 6 | 1 | -3
CN(C)c1ccc2nc3ccc(=[N+](C)C)cc-3sc2c1 | 26 | 2 | -47 | 15 | -115 | -3
O=C(/C=C/c1ccccc1)Nc1cccc(C(=O)O)c1 | -78* | 3 | 36 | 89* | 0 | 4
CC(C)C[C@H](N)c1nnc(S(=O)(=O)Cc2ccc(F)cc2)o1 | 10 | 2 | -88* | 12 | . | .
CC(C)(C)S(=O)N1C[C@@H]2CC(=O)C(c3ccccc3)=C2[C@H]1CCO (stereo partly specified) | . | . | . | . | -2 | -4
C=CCc1c(C)nc(-c2ccccc2)nc1N/N=C/c1ccccc1 | -20 | 0 | 8 | 1 | -1 | 0
COC(=O)C[C@H]1CC[C@@H]2[C@H](COc3ccc(NC(=O)NCc4ccccc4)cc3C(=O)N2C)O1 | . | . | . | . | . | -2
COc1ccc(N2CCCC2)c(NC(=O)c2ccc([N+](=O)[O-])o2)c1 | -4 | 2 | 13 | 1 | 0 | -2
COc1cccc(N2CCN(C(=O)c3ccc4ccccc4c3)CC2)c1 | . | 4 | . | . | 2 | 1
Cc1ccc(NC(=O)OC2CC3CC2[C@H]2CCCCN2C3)cc1 (stereo partly specified) | . | . | . | . | . | -1
CC(C)(C)C(=O)OC12CCCN(C1)/C(=C/c1cccc(Cl)c1)C2 (stereo unspecified) | . | . | . | . | . | -2
O=C(NCC(O)c1ccc2ccccc2c1)c1c(F)cccc1F (stereo unspecified) | -1 | 2 | -75* | -2 | 0 | 0
COCOCCn1cc(CN2CCS(=O)(=O)N(Cc3ccc(-c4ccc(OC)cc4)cc3)C(C(C)C)C2=O)nn1 (stereo unspecified) | . | -1 | . | . | 0 | -2
CC(=O)Nc1cc(-c2cccc(C(=O)NCCN(C)C)c2)cn2c(-c3ccccc3)cnc12 | . | -2 | . | . | 1 | -1
COC(CNC(=O)C1CCCN(S(=O)(=O)c2c(C)noc2/C=C/c2cccs2)C1)OC (stereo unspecified) | 28 | 1 | 14 | 17* | -1 | 2
SMILES | HSF1 inhib | GAA850 FXN act | AI-2 QS modul | HSP90 refold inh | PG9 Ab binder | SMARCA2 act
CC(=O)NC(c1ccc(Cl)cc1Cl)c1ccc2cccnc2c1O (stereo unspecified) | -44 | -8 | -84* | 9 | 1 | -3
CCC1Sc2ccc(S(=O)(=O)Nc3ccc(OC)c(OC)c3)cc2NC1=O (stereo unspecified) | 1 | -1 | 13 | -6 | -3 | -4
Cc1nc2cc(-c3ccccc3)sc2c(=O)n1N | -53* | -9 | 33 | 49* | -1 | -4
CC(C)(C)C(=O)NC(=S)NNC(=O)c1sc2ccccc2c1Cl | -69* | -14 | 15 | 12 | . | .
COC(=O)c1cc(NC(=O)c2ccccc2)c(=O)oc1C | 7 | 0 | 32 | -1 | -2 | 0
O=C(NC(=S)Nc1ccc2oc(=O)ccc2c1)c1cc2ccccc2o1 | -84* | -2 | 9 | 3 | 1 | -3
Cc1ccc(S(=O)(=O)N2[C@H](CC(=O)c3cccc4ccccc34)OC[C@@H]2C(C)C)cc1 | . | . | . | . | 1 | -4
CCN(CC)S(=O)(=O)c1cccc(C(=O)OC2CCOC2=O)c1 (stereo unspecified) | -8 | -1 | 21 | 6 | 0 | -4
O=C(NCCOc1ccccc1)c1cc(C(=O)NCCOc2ccccc2)cc([N+](=O)[O-])c1 | 8 | -2 | -97* | -2 | 1 | 1
COc1ccccc1C(=O)NCCC(=O)NNC(=O)Cn1ccc(C(F)(F)F)n1 | -77* | 0 | 11 | . | 0 | 3
O=C(Cc1ccccc1)Nc1ccc(NC(=O)c2ccco2)cc1Cl | -56* | 2 | -9 | 9 | 1 | -1
Cn1cc(Br)c(C(=O)NNC(=O)c2ccc(Br)cc2)n1 | . | 7 | . | -7 | -2 | 4
C=CCn1c(-c2cccc3ccccc23)n[nH]c1=S | -73* | 0 | -6 | 4 | -2 | -1
Cc1ccc(N=c2c([N+](=O)[O-])nn(-c3ccc4c(c3)OCCO4)n2O)c(Cl)c1 | -63* | . | 26 | 17* | . | .
O=C(NCc1ccccc1)[C@@H]1CCCN1C(=O)[C@H]1CCCN1C(=O)c1ccc(F)c(C(F)(F)F)c1 | . | . | . | . | 0 | 4
CCCOc1ccc(/C(O)=C2\C(=O)C(=O)N(CCCOC)C23C(=O)N(C)c2ccccc23)cc1 (stereo unspecified) | -8 | -1 | 21 | 2 | 11* | 0
CCCCCCCCN1C(=O)N2Cc3ccccc3C2CS1(=O)=O (stereo unspecified) | . | . | . | . | . | -1
Cc1ccc(C(=O)N/C(=C\c2ccco2)C(=O)NCC2CCCO2)cc1C (stereo unspecified) | 4 | -2 | -4 | -5 | -1 | 0
COc1ccc(-c2cn3c(C)c(C(=O)Nc4ccncc4)sc3n2)cc1 | -14 | -1 | 18 | 12 | -2 | -2
CCC[C@H](/C=C/C(=O)OC(C)(C)C)Sc1ccc(N)cc1 | . | . | . | . | . | -2
O=C(CN1CCCC1)Nc1c2c(cc3c1CCC3)CCC2 | -64* | 0 | 1 | -4 | -2 | 1

Screening results from PubChem.
